Laboratory results from PubChem BioAssay (NCATS).
Results filed as inconclusive are left out. Calls of active or inactive are those of the source. Calls follow the shape of the dose curve; as a rule, active = well fitted curve in the direction sought with a large enough effect; inconclusive = small, poorly fitted or top-dose-only effect, or another doubt; inactive = no such curve, though single readings can be large; an effect the other way counts as inactive or inconclusive.

Columns and labels:
CRL-7250 = normal cell line; test: Cytotoxic Profiling of Annotated Libraries Using Quantitative High-Throughput Screening (AID 1296008); conditions: Five cell lines viability, CellTiter-Glo ATP luminescence, 48-72 h; max response: stronger effect = lower value; also: nearly all actives have a fitted effect of over 60% in size; also: potency is read from the fitted curve at half-maximal effect; as to max response: % is scaled to controls: 0 for no effect and ±100 for the full control effect
Outline: (§1)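 Cells exposed to compounds for 48 or 72 hr at 37 degrees Celsius. Viability read as ATP-coupled luminescence with CellTiter-Glo after 10 min at room temperature.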

HEK293 = test: as above; conditions: Five cell lines viability, CellTiter-Glo ATP luminescence, 48-72 h; max response: stronger effect = lower value
Outline: as §1

HaCat [1] = test: as above; conditions: Five cell lines viability, CellTiter-Glo ATP luminescence, 48-72 h; max response: stronger effect = lower value
Outline: as §1

KB-3-1 = test: as above; conditions: Five cell lines viability, CellTiter-Glo ATP luminescence, 48-72 h; max response: stronger effect = lower value
Outline: as §1

NIH3T3 [2] = test: as above; conditions: Five cell lines viability, CellTiter-Glo ATP luminescence, 48-72 h; max response: stronger effect = lower value
Outline: as §1

HACAT [3] = test: qHTS assay to identify novel small-molecules to repurpose for Merkel cell carcinoma treatment (AID 1296009); conditions: MCC and control cell lines, CellTiter-Glo viability, 72 h; at 44.8 µM (top of the series) unless noted; also: nearly all actives have a fitted effect of over 60% in size
Outline: (§2)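 CellTiter-Glo luminescence after 72 hr compound exposure at 37 degree celsius gave cell viability. Libraries NPC and MIPE were run as 8- and 11-point dose responses; RLUs normalized to DMSO (negative) and no-cell (cytotoxicity) controls.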

C33A = test: Primary qHTS to identify gynecologic anti-cancer compounds using libraries of approved drugs and bioactive compounds (AID 1345084); conditions: Gynecologic cancer cell panel viability, ATPlite luminescence, 48 h; series mostly up to 57.5 µM; also: % is scaled to controls: 0 for no effect and ±100 for the full control effect; nearly all actives have a fitted effect of over 55% in size
Outline: (§3)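 ATP-based viability (ATPlite), 1,000 cells/well, 16 h pre-incubation, 48 h compound at 37 C, 5% CO2, 15 min RT before read.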

CAOV3 = test: as above; conditions: Gynecologic cancer cell panel viability, ATPlite luminescence, 48 h; series mostly up to 57.5 µM
Outline: as §3

CASKI = test: as above; conditions: Gynecologic cancer cell panel viability, ATPlite luminescence, 48 h; series mostly up to 57.5 µM
Outline: as §3

Es-2 = test: as above; conditions: Gynecologic cancer cell panel viability, ATPlite luminescence, 48 h; series mostly up to 57.5 µM
Outline: as §3

HeLa = test: as above; conditions: Gynecologic cancer cell panel viability, ATPlite luminescence, 48 h; series mostly up to 57.5 µM
Outline: as §3

Hek293T = test: as above; conditions: Gynecologic cancer cell panel viability, ATPlite luminescence, 48 h, control line for the selectivity index; series mostly up to 57.5 µM
Outline: as §3

JEG-3 = test: as above; conditions: Gynecologic cancer cell panel viability, ATPlite luminescence, 48 h; series mostly up to 57.5 µM
Outline: as §3

NIH3T3 [4] = test: qHTS assay to identify novel small-molecules to repurpose for Merkel cell carcinoma treatment (AID 1296009); conditions: MCC and control cell lines, CellTiter-Glo viability, 72 h; at 44.8 µM (top of the series) unless noted; also: nearly all actives have a fitted effect of over 60% in size
Outline: as §2

OCC1=C[C@@H](O)[C@@H]2C=CO[C@@H](O[C@@H]3O[C@H](CO)[C@@H](O)[C@H](O)[C@H]3O)[C@H]12
inactive: max response (CRL-7250) -1.82% | max response (HEK293) 0.828% | outcome (HaCat [1]) | outcome (KB-3-1) | max response (NIH3T3 [2]) 4.6% | outcome (HACAT [3]) | Potency (C33A) | Potency (CAOV3) | outcome (CASKI) | Potency (Es-2) | Potency (HeLa) | Potency (Hek293T) | Potency (JEG-3)

C=CC(C)(CC/C=C(\C)C(=O)OC[C@H]1O[C@@H](OC(C)(C=C)CC/C=C(\C)C(=O)O[C@H]2[C@H](O)[C@@H](O)[C@H](OC(C)(C=C)CC/C=C(\C)C(=O)O)O[C@@H]2CO)[C@H](O)[C@@H](O)[C@@H]1O)O[C@@H]1O[C@H](CO)[C@@H](O)[C@H](O)[C@H]1O (stereo partly drawn)
inactive: max response (CRL-7250) -2.1% | max response (HEK293) -7.01% | outcome (HaCat [1]) | max response (KB-3-1) 3.96% | max response (NIH3T3 [2]) -1.72% | outcome (HACAT [3]) inactive [at 9.27 µM] | activity change, negative = cytotoxicity (C33A) -1.99% [at 11.6 µM] | activity change, negative = cytotoxicity (CAOV3) -17.5% [at 11.6 µM] | activity change, negative = cytotoxicity (CASKI) -16.7% [at 11.6 µM] | activity change, negative = cytotoxicity (Es-2) -6.19% [at 11.6 µM] | activity change, negative = cytotoxicity (HeLa) 2.2% [at 11.6 µM] | activity change, negative = cytotoxicity (Hek293T) -1.07% [at 11.6 µM] | activity change, negative = cytotoxicity (JEG-3) -1.18% [at 11.6 µM]

CCN(CCN(C)C)C(=O)CNCc1cc(C(N)=O)ccn1
inactive: outcome (CRL-7250) | max response (HEK293) 1.94% | outcome (HaCat [1]) | max response (KB-3-1) 7.84% | outcome (NIH3T3 [2]) | outcome (HACAT [3]) | outcome (NIH3T3 [4]) | Potency (C33A) | outcome (CASKI) | Potency (Es-2) | Potency (HeLa) | Potency (Hek293T) | Potency (JEG-3)

C=C1CCC[C@]2(C)CC[C@@](O)(C(=C)C(=O)O)C[C@@H]12
inactive: max response (CRL-7250) -0.228% | max response (HEK293) -21.6% | outcome (HaCat [1]) | max response (KB-3-1) -4.38% | max response (NIH3T3 [2]) -3.81% | outcome (HACAT [3]) | Potency (C33A) | Potency (CAOV3) | outcome (CASKI) | Potency (Es-2) | Potency (HeLa) | Potency (Hek293T) | Potency (JEG-3)

COc1cccc(CN(C(=O)CC(C)(C)C)C2CC(C(=O)N3CCNCC3)N(Cc3ccc4c(c3)OCO4)C2)c1 (stereo not drawn)
inactive: max response (CRL-7250) -4.46% | max response (HEK293) -17.6% | outcome (HaCat [1]) | outcome (KB-3-1) | outcome (NIH3T3 [2]) | outcome (HACAT [3]) | outcome (NIH3T3 [4]) | Potency (C33A) | outcome (CASKI) | Potency (Es-2) | Potency (HeLa) | Potency (Hek293T) | Potency (JEG-3)

O=C(CCCCC1CCCCC1)N1CCC(c2cnc[nH]2)CC1
active: Potency (HEK293) 5.8 µM
inactive: max response (CRL-7250) -15.2% | outcome (HaCat [1]) | max response (KB-3-1) -20.1% | outcome (NIH3T3 [2]) | outcome (HACAT [3]) | outcome (NIH3T3 [4]) | Potency (CAOV3) | outcome (CASKI) | Potency (Es-2) | Potency (HeLa) | Potency (JEG-3)

C=C1C(O)CCC2(C)CC3(OC)OC(=O)C(C)=C3CC12 (stereo not drawn)
inactive: outcome (CRL-7250) | max response (HEK293) 0.468% | outcome (HaCat [1]) | max response (KB-3-1) 3.24% | outcome (NIH3T3 [2]) | outcome (HACAT [3]) | outcome (NIH3T3 [4]) | Potency (C33A) | outcome (CASKI) | Potency (Es-2) | Potency (HeLa) | Potency (Hek293T) | Potency (JEG-3)

Cc1ccc([C@@H]2CC=C(C(=O)O)[C@H](c3ccc(C(C)(C)C)cc3)N2S(=O)(=O)c2ccc(C)cc2)cc1
inactive: outcome (CRL-7250) | max response (HEK293) -30.1% | outcome (HaCat [1]) | max response (KB-3-1) 3.45% | outcome (NIH3T3 [2]) | outcome (HACAT [3]) | outcome (NIH3T3 [4]) | Potency (C33A) | outcome (CASKI) | Potency (Es-2) | Potency (HeLa) | Potency (Hek293T) | Potency (JEG-3)

CC1(C)CC[C@]2(C(=O)O[C@@H]3O[C@H](CO)[C@@H](O)[C@H](O)[C@H]3O)CC[C@]3(C)C(=CCC4[C@@]5(C)CC[C@H](OC6OC(C(=O)O)C(OC7OC(CO)C(O)C(O)C7O)C(O)C6O)C(C)(C)C5CC[C@]43C)C2C1 (stereo partly drawn)
inactive: max response (CRL-7250) 0.724% | max response (HEK293) 3.09% | outcome (HaCat [1]) | outcome (KB-3-1) | outcome (NIH3T3 [2]) | outcome (HACAT [3]) inactive [at 9.27 µM] | outcome (NIH3T3 [4]) inactive [at 9.27 µM] | activity change, negative = cytotoxicity (C33A) 1.52% [at 11.6 µM] | activity change, negative = cytotoxicity (CASKI) 15.2% [at 11.6 µM] | activity change, negative = cytotoxicity (Es-2) 1.85% [at 11.6 µM] | activity change, negative = cytotoxicity (HeLa) 2.77% [at 11.6 µM] | activity change, negative = cytotoxicity (Hek293T) 10.4% [at 11.6 µM] | activity change, negative = cytotoxicity (JEG-3) 9.79% [at 11.6 µM]

Cc1cccc(-c2nn3c(c2-c2ccnc4ccc(C(N)=O)cc24)CCC3)n1
inactive: max response (CRL-7250) 1.85% | max response (HEK293) 3.73% | outcome (HaCat [1]) | outcome (KB-3-1) | max response (NIH3T3 [2]) -5.67% | outcome (HACAT [3]) | Potency (C33A) | Potency (CAOV3) | outcome (CASKI) | Potency (Es-2) | Potency (HeLa) | Potency (Hek293T) | Potency (JEG-3)

C=C1CC/C=C(/C(=O)O)CCC2C1CC2(C)C (stereo not drawn)
inactive: max response (CRL-7250) -2.67% | max response (HEK293) -4.76% | outcome (HaCat [1]) | max response (KB-3-1) 4.31% | outcome (NIH3T3 [2]) | outcome (HACAT [3]) | outcome (NIH3T3 [4]) | Potency (C33A) | outcome (CASKI) | Potency (Es-2) | Potency (HeLa) | Potency (Hek293T) | Potency (JEG-3)

C=CC(C)(O)CC/C=C(\C)C(=O)O[C@@H]1[C@@H](O)[C@H](OC(C)(C=C)CC/C=C(\C)C(=O)O[C@@H]2O[C@H](CO)[C@@H](O)[C@H](O)[C@H]2O)O[C@H](CO)[C@H]1OC(=O)/C(C)=C/CCC(C)(O)C=C (stereo partly drawn)
inactive: max response (CRL-7250) 1.38% | max response (HEK293) -3.95% | outcome (HaCat [1]) | outcome (KB-3-1) | max response (NIH3T3 [2]) 1.18% | outcome (HACAT [3]) inactive [at 9.27 µM] | activity change, negative = cytotoxicity (C33A) 1.06% [at 11.6 µM] | activity change, negative = cytotoxicity (CAOV3) -0.925% [at 11.6 µM] | activity change, negative = cytotoxicity (CASKI) -1.1% [at 11.6 µM] | activity change, negative = cytotoxicity (Es-2) 0.394% [at 11.6 µM] | activity change, negative = cytotoxicity (HeLa) -4.07% [at 11.6 µM] | activity change, negative = cytotoxicity (Hek293T) 7.88% [at 11.6 µM] | activity change, negative = cytotoxicity (JEG-3) -0.355% [at 11.6 µM]

CC1=C(C)C(=O)OC(C(C)C2C(O)CC3C4C5OC5C5(O)CC(OC6OC(CO)C(OC7OC(C)C(O)C(O)C7O)C(O)C6O)CC(O)C5(C)C4CCC32C)C1 (stereo not drawn)
inactive: max response (CRL-7250) -10% | max response (HEK293) -3.17% | outcome (HaCat [1]) | max response (KB-3-1) 2.34% | max response (NIH3T3 [2]) 0.724% | outcome (HACAT [3]) inactive [at 17.4 µM] | Potency (C33A) | Potency (CAOV3) | outcome (CASKI) | Potency (Es-2) | Potency (HeLa) | Potency (Hek293T) | Potency (JEG-3)
